Compound activity as filed in PubChem BioAssay.
A selection: hits, their analogues and other compounds. The true share with any hit is near 1.8%.
Yp Topo-I inh: Y. pestis Topo-I inhibition via cleavage products | Y. pestis Topo-I cleavage product accumulation, plate reader | activity, % at 10 µM | AID 504884 | 0.064% of 360,000 active; in the data active = activity above about 50%, passing the limit was not always enough
PrPC surface inh: reduces human prion protein on the cell surface. P04156. cell surface PrPC, TR-FRET read-out. inhibition, % at 13.8 µM. 0.43% of 370,000 active. AID 720596; in the data active = inhibition above about 24%; note: 0% = median of the test wells and 100% = reference compound wells
BH1578 lux ind: quorum light induction in luxS cqsA deficient V. cholerae. V. cholerae BH1578 lux reporter, luminescence, 6 h. activation, % at 18.7 µM. 0.16% of 350,000 active; in the data active = activation mostly above about 9.7%, no sharp cut-off
CCHFV vOTU inh: blocks the CCHF virus ovarian tumor domain protease | CCHFV vOTU protease, Pep-AMC fluorescence | inhibition, % at 11.5 µM | 0.55% of 370,000 active | AID 651958; in the data active = inhibition above about 30%; note: 0% = vehicle wells with enzyme and 100% = no enzyme wells
MazEF act: increases E. coli MazEF RNase cleavage of RNA. P0AE70. FAM/BHQ RNA-DNA oligo cleavage fluorescence, 5 h. activation, % at 20 µM. 0.32% of 350,000 active. AID 504720; in the data active = activation above about 50%
Target sequence (P0AE70 whole entry, looked up): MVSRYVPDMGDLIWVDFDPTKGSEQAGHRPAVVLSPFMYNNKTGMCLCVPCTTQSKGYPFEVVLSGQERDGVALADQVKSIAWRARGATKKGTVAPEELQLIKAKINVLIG
DUSP3 inh: inhibitors of human VHR1 phosphatase (DUSP3) | AID 1654 | 0.52% of 290,000 active | recombinant VHR phosphatase, pNPP absorbance | inhibition, % at 13.3 µM; in the data active = inhibition above about 50%
Target sequence (P51452 whole entry, looked up): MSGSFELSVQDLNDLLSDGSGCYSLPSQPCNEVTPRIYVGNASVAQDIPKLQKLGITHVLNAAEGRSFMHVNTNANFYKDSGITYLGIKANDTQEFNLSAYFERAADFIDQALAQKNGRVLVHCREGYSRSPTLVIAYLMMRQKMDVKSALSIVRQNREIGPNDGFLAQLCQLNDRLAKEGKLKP
* marks the source's active call; other numbers are inactive results; i = inactive; / = no result given; + = active, no number.

SMILES	Yp Topo-I inh	PrPC surface inh	BH1578 lux ind	CCHFV vOTU inh	MazEF act	DUSP3 inh
O=c1nc(-c2ccccc2)c2cc(SC(F)F)ccc2[nH]1	5.9	6.2	-0.4	-16.5	0.0	52.8*
O=c1c2ccccc2c(C=Nc2ccc(O)cc2)c(O)n1Cc1ccccc1	-27.6	4.2	-0.4	2.4	+	-15.6
Cn1c(SCC(=O)Nc2ccccc2F)nnc1-c1cccs1	-0.7	1.0	0.0	16.2	-17.3	54.4*
COCC(=O)N1CCN(c2ccc([N+](=O)[O-])cc2)CC1	1.4	-28.5	i	9.3	8.6	6.2
Cc1cc2nc(C)n(CCCN)c2cc1C	3.8	8.1	-0.1	-4.5	0.8	51.0*
CC(C)(C)c1nnc(N/N=C/c2cc(Br)ccc2O)n(N)c1=O	19.1	-5.2	-0.3	2.4	10.8	22.7
CC1(C)CC(=O)C=C(c2ccc(COC(=O)c3ccccc3)cc2)C1=O	9.9	-8.5	1.5	14.4	-7.9	/
COc1cccc(N2CC(O)Cn3c2nc2c3c(=O)[nH]c(=O)n2C)c1 (centres undefined)	-1.6	-7.3	i	-8.1	5.9	60.0*
COc1ccc2c(c1)CN1C(=O)N(Cc3ccccc3)S(=O)(=O)CC21 (centres undefined)	/	3.3	/	6.3	/	/
COC(=O)C1CN(Cc2ccc(OC)cc2)CCS(=O)(=O)N1Cc1ccc(OC)cc1 (centres undefined)	/	-1.1	/	3.5	/	/
O=C(NCCCn1ccnc1)c1cccc(Br)c1	-7.7	5.5	-0.6	3.3	12.7	52.6*
CC1CCCC(C)N1CC(O)COCC1COc2ccccc2O1 (centres undefined)	6.7	-1.3	i	13.1	7.3	55.2*
COC(=O)c1sccc1NC(=O)COc1ccc(F)cc1Cl	10.6	-4.1	i	-7.7	-4.0	57.4*
Cc1cccc(C(=O)OCc2cc3ccccc3[nH]c2=O)c1	31.8	-2.6	-0.6	14.9	77.1*	5.5
COc1cccc(-c2nnc(SCC(=O)OC(C)C)n2-c2ccc(Cl)cc2)c1	/	-7.1	/	7.1	/	/
CCn1c(SCC(=O)Nc2ccc(C(C)=O)cc2)nc2nc3c(cc2c1=O)CCCC3	-6.6	6.1	-1.0	7.8	0.8	4.8
Cc1ccc2c(c1)c1nc3ccccc3nc1n2C	1.3	5.4	7.3	2.2	221.5*	34.8
CC(C)CC1Nc2ncnc(N3CCCCC3)c2N(Cc2ccc(Br)cc2)C1=O (centres undefined)	11.5	7.0	i	17.4	5.9	/
CCOc1cccc(CNCCc2c(C)[nH]c3ccc(OC(F)(F)F)cc23)c1O	-21.3	12.2	i	13.6	51.8*	13.0
CC(=O)N1CCCN(C(=O)CN2C(=O)CC(C)(C)S(=O)(=O)c3ccccc32)CC1	/	6.3	/	2.3	/	/
Cc1ccc(-n2c(=O)c3sccc3n(Cc3cc(=O)n4cc(Cl)ccc4n3)c2=O)cc1F	3.8	0.6	-0.9	-17.6	6.9	-6.1
CC(=O)c1c(C)[nH]c(C(=O)OCc2ccc([N+](=O)[O-])cc2)c1C	-0.2	1.3	-0.2	12.2	0.5	52.0*
CCOc1ccc2ccccc2c1/C=N/NC(=O)CNC(=O)C(c1ccccc1)c1ccccc1	33.1	-3.0	-0.2	23.5	-6.8	51.9*
O=C(NCCC(=O)N1CCCCCCC1)c1ccc(Cl)cc1	3.4	-7.5	-5.6	3.1	3.2	/
C#CCSc1nnc(C)c(C)n1	-1.6	2.5	i	0.5	5.4	/
SMILES	Yp Topo-I inh	PrPC surface inh	BH1578 lux ind	CCHFV vOTU inh	MazEF act	DUSP3 inh
COc1ccc(C2C(C(=O)c3ccccc3)N3c4ccccc4C=CC3C2[N+](=O)[O-])cc1 (centres undefined)	-5.2	-17.0	-0.3	8.7	62.6*	21.7
COc1ccc(NC(=O)CSc2nc(C)cc(=O)[nH]2)cc1OC	/	5.0	/	16.8	/	/
O=C1CC(c2ccc(O)c(O)c2)Oc2cc(O)cc(O)c21 (centres undefined)	-5.3	-1.1	-0.5	-0.7	2.8	-16.6
CC(=O)OCc1cc(-c2nn(C)c(=O)c3ccccc23)ccc1C	-1.4	1.9	i	9.0	6.1	4.0
Cc1ccc(N(C)S(=O)(=O)c2c(C)[nH]c(C)c2C(=O)N2CCCC2)cc1	-1.4	-0.9	-0.6	-6.5	4.4	-14.6
O=C(N[C@@H](Cc1ccccc1)C(=O)NCP(=O)(O)OC(Cc1ccccc1)C(=O)O)OCc1ccccc1 (some centres undefined)	/	-0.4	/	/	/	/
Cc1ccc(OC(C)C(=O)Nc2ccccc2C(=O)N2CCOCC2)cc1 (centres undefined)	-11.9	-0.9	7.7	3.2	-4.9	22.6
Cc1ccc(/C=N/NC(=O)Cc2c(F)cccc2Cl)s1	24.8	-4.4	i	15.3	-1.8	52.8*
COc1cccc(N2C(=O)[C@H]3C(C(=O)c4cnccn4)=NN[C@H]3C2=O)c1	-6.3	7.7	4.2	9.0	-61.1	11.2
CC1=NN(c2ccccc2)C(=O)/C1=C\c1ccc(Oc2ccc([N+](=O)[O-])cc2[N+](=O)[O-])cc1	-21.9	-40.4	-0.3	91.0*	-3.9	4.1
CCNC(=O)N1c2ccc(OCC)cc2C(C)=CC1(C)C	3.4	-9.1	0.2	-16.4	1.7	10.5
CCCSc1nc(N)c(C#N)c(-c2ccc(C)cc2)c1C#N	32.3	1.2	i	11.0	0.1	2.3
Cc1ccc(S(=O)(=O)Nc2cccc(C(=O)N3CCOCC3)c2)c(C)c1NS(C)(=O)=O	6.8	-8.2	i	11.2	10.4	59.1*
Cc1ccc(C)c(-c2ccc(=O)n(Cc3cccc(Br)c3)n2)c1	40.7	-4.9	-0.6	0.8	-2.8	52.6*
COC(=O)Cn1cc(/C=C2\C(=O)NC(=O)N(c3ccc(OC)cc3)C2=O)c2ccccc21	-1.0	-5.0	0.0	-10.9	111.1*	32.2
C(=N\Nc1nc2ccccc2s1)/c1cccs1	-13.2	-6.8	-0.7	13.4	-7.8	35.5
CC(C)c1nnc(N2C(=O)C(O)=C(C(=O)c3cccs3)C2c2ccccc2)s1 (centres undefined)	6.1	-8.5	/	3.4	172.0*	23.4
Cn1c(=O)oc2cc(S(=O)(=O)N3CCN(CCO)CC3)ccc21	/	1.6	/	-5.2	/	/
CCN(CC)C1=CC2=CC(=C(C#N)C#N)CCC2CC1 (centres undefined)	-9.6	-28.2	1.6	1.8	/	2.9
CC(=O)OC(C)(C)/C=C/C(=O)C(C)(O)C1C(O)CC2(C)C3CC=C4C(CC(O)C(=O)C4(C)C)C3(C)C(=O)CC12C (centres undefined)	23.6	33.6*	i	2.6	5.8	/
O=C1C(=O)c2ccccc2C(O)=C1c1ccccc1F	-5.5	-39.7	i	-5.7	8.6	19.1
NC(=O)c1ccc(NC(=O)C2CCCO2)cc1 (centres undefined)	3.0	0.2	-6.7	15.2	1.9	15.7
CCOC(=O)CN1C=C(c2ccc3ccccc3n2)C(C[N+](=O)[O-])c2ccccc21 (centres undefined)	-11.2	/	-1.0	/	233.1*	-8.3
CCn1c(O)c(/C=N/N=C/c2ccccc2)c2ccc(C3=NNC(=O)CC3)cc21	5.1	-4.4	i	1.3	747.1*	9.9
O=c1cc(-c2ccccc2)nc(SCc2ccccc2)[nH]1	3.6	1.5	i	2.3	2.9	-7.3
